Measurements from PubChem BioAssay AID1476 (National Center for Advancing Translational Sciences (NCATS), 2009).
Out of some 200,000 compounds screened, about 4,500 (2.2%) were called active. About 12% were inconclusive and are not listed. This is one part of a sample in which actives are shown more often than they occur. The call rests on the fitted dose curve; in most records, active means well fitted inhibition curve with a large enough effect; inconclusive means small, poorly fitted or top-dose-only effect, or effect the other way; inactive means flat fitted curve, though single readings scatter.

Target: Cruzipain (Trypanosoma cruzi) (UniProt P25779)
Experiment: qHTS Assay for Promiscuous and Specific Inhibitors of Cruzain (without detergent); further: nearly all actives have a fitted effect of over 40% in size;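 on max response, negative = inhibition: plate controls were enzyme without inhibitor for no effect and buffer without enzyme for full effect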
Conditions: purified cruzain, Z-FR-AMC fluorescence, no detergent
Procedure, shortened: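 Purified cruzain at 1.5 nM, pre-incubated 15 min with compound at room temperature in 100 mM sodium acetate pH 5.5, 5 mM DTT, 0.00005% Triton X-100. Reaction started with 2 uM Z-FR-AMC; AMC fluorescence increase over 60 s gives rate.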
Potency means the concentration at half of the fitted maximal effect.

Cruzipain (Trypanosoma cruzi), sequence (P25779 123-467 limits assumed): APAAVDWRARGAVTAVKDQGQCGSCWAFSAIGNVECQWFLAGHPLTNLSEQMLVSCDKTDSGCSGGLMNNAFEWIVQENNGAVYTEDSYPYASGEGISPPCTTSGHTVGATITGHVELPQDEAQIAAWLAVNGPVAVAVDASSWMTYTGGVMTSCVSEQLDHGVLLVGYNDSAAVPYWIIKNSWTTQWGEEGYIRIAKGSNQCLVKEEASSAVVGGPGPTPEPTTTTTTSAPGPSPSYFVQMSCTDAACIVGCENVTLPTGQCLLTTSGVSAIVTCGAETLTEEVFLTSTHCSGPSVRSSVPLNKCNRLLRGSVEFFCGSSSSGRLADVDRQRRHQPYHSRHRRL

Row | Structure (SMILES) | max response, negative = inhibition | Potency
1 | C/C(=N\NC(=O)Cc1ccc(F)cc1)c1ccc(F)cc1 | 11.2% (inactive) | –
2 | COc1ccc2c(c1)c(N1CCCC1=O)c(C(=O)Nc1ccccc1C(F)(F)F)n2C | -10% (inactive) | –
3 | COc1ccc(CC(=O)N2CC(=O)Nc3ccc(Br)cc3C2c2ccc(F)cc2)cc1OC (configuration not stated) | 18.8% (inactive) | –
4 | C/C(=N\NC(=O)c1nc(C)cc(C)n1)c1ccccc1 | 4.34% (inactive) | –
5 | Cc1ccc(OCCSc2nc(C)c(Cc3ccccc3)c(=O)[nH]2)cc1 | -1.11% (inactive) | –
6 | O=C(CCS(=O)(=O)c1cc(Br)cc2c1N(C(=O)C1CC1)CC2)Nc1ccc(Br)cc1F | -5.03% (inactive) | –
7 | c1ccc2[nH]c(-c3nc4ccccc4[nH]3)nc2c1 | 9% (inactive) | –
8 | COc1ccc(CNC(=O)c2cc3c(=O)[nH]c4ccc(C)cc4c3s2)c(OC)c1 | 8.63% (inactive) | –
9 | CC(=O)c1ccc(NC(=O)C2CCN(S(=O)(=O)c3c(C)noc3/C=C/c3ccc(C)cc3)CC2)cc1 | 9.83% (inactive) | –
10 | Cc1ccc(OCC(=O)Nc2ccc(OCc3cc(=O)n4c(C)csc4n3)cc2)cc1C | -9.52% (inactive) | –
11 | O=C(Nc1sc2c(c1-c1nc3ccccc3[nH]1)CCCC2)C1CC1 | – | 25.1 µM (active)
12 | C/C(=N\NC(=O)CNC(=O)C(c1ccccc1)c1ccccc1)c1ccc(C)cc1 | – | 12.6 µM (active)
13 | CCCCCN1CC(O)=C(c2nc(-c3ccc(Cl)cc3)cs2)C1=N | – | 5.01 µM (active)
14 | Cc1ccc(CN(C(=O)c2ccccc2[N+](=O)[O-])c2ccccn2)cc1 | -9.11% (inactive) | –
15 | CC1=C(C(=O)OCc2ccc(C)cc2)C(c2ccccc2Cl)CC(=O)N1 (configuration not stated) | 4.48% (inactive) | –
16 | O=C(CCn1c(SCC(=O)c2ccccc2)nc2ccccc2c1=O)NCc1ccc(F)cc1 | -24.2% (inactive) | –
17 | O=C(c1ccc(Br)cc1)N(Cc1cccs1)c1ccc(F)cc1 | 11.6% (inactive) | –
18 | Cc1cccc(C(=O)N2CCc3cc(CNC(=O)Cc4ccc(F)cc4)ccc32)c1 | -5.89% (inactive) | –
19 | CCc1nnc(NC(=O)CSc2nnc(Cc3ccccc3)n2-c2ccc(OC)cc2)s1 | -3.04% (inactive) | –

Row | Structure (SMILES) | max response, negative = inhibition | Potency
20 | CCc1ccc(CN(Cc2ccco2)C(=O)COc2ccc(Cl)c(C)c2)cc1 | -28.4% (inactive) | –
21 | COc1cc2c(cc1/C=C1/NC(=O)N(c3ccccc3)C1=O)OCO2 | -27.8% (inactive) | –
22 | COC(=O)c1ccccc1NC(=O)c1cnn(-c2ccc(F)cc2)c1-n1cccc1 | 3.91% (inactive) | –
23 | Cc1ccc(-c2nc3cccc(C)n3c2Nc2ccc3c(c2)OCCO3)cc1 | -0.169% (inactive) | –
24 | Cc1cc(C)cc(NC(=O)CSc2nc(=O)n(CCN3CCOCC3)c3c2CCC3)c1 | -7.74% (inactive) | –
25 | COc1ccc(N2C(=O)CS(=O)(=O)C23C(=O)N(Cc2ccc(C)cc2)c2ccccc23)cc1Cl (configuration not stated) | – | 2.51 µM (active)
26 | COc1cc(/C=N\NC(=O)CNC(=O)c2cccc([N+](=O)[O-])c2)ccc1O | 6.36% (inactive) | –
27 | Cc1ccc(-c2csc(NC(=O)Cc3cccs3)n2)cc1C | -12.6% (inactive) | –
28 | COc1cc(/C=N/O)ccc1OCc1ccc([N+](=O)[O-])cc1 | 0.78% (inactive) | –
29 | N#C/C(=C1\CCCN1)c1nc(-c2ccccc2)cs1 | -17.6% (inactive) | –
30 | Cc1ccc(-n2nc3ccc(NC(=O)/C=C/c4ccco4)cc3n2)cc1C | – | 12.6 µM (active)
31 | CCCc1ccc(OCc2ccc(C(=O)N/N=C/c3cccc([N+](=O)[O-])c3)o2)c(OC)c1 | – | 6.31 µM (active)
32 | Cc1oc(-c2ccccc2F)nc1CN1CCC(C(=O)NCCc2ccc(Cl)cc2)CC1 | 1.36% (inactive) | –
33 | O=S(=O)(O)c1ccc(O)c2ncccc12.O=S(=O)(O)c1ccc(O)c2ncccc12.[Zn] | – | 3.16 µM (active)
34 | c1ccc(-c2csc(N3CCc4ccccc4C3)n2)cc1 | – | 25.1 µM (active)
35 | O=C(/C=C/c1ccco1)Nc1ccc(Oc2ccccc2)cc1 | -5.89% (inactive) | –
36 | Cc1cc(C)cc(NS(=O)(=O)c2cc3c(cc2C)NC(=O)CO3)c1 | 6.94% (inactive) | –
37 | O=C1CSC2(C(=O)N(Cc3ccccc3)c3ccccc32)N1c1cccc(F)c1 (configuration not stated) | 2.62% (inactive) | –
38 | Cc1[nH]c2ccccc2c1/C=N/NC(=O)CNC(=O)c1ccc2c(c1)OCO2 | -1.52% (inactive) | –

Row | Structure (SMILES) | max response, negative = inhibition | Potency
39 | N#Cc1ccc(-c2cccs2)nc1SCc1ccc(Br)cc1 | -6.69% (inactive) | –
40 | Cc1ccc2cccc(NC(=O)c3ccc(OC(C)C)cc3)c2n1 | -1.78% (inactive) | –
41 | Cc1nc(SCC(=O)Nc2ccc(C(=O)O)cc2)n[nH]1 | 6.79% (inactive) | –
42 | O=C1CC(NNc2ccccc2)C(=O)N1c1cccc(Cl)c1 (configuration not stated) | -28.1% (inactive) | –
43 | CCSc1nnc(NC(=O)Cc2ccccc2OC)s1 | 0.739% (inactive) | –
44 | COc1cc(OC)c(NC(=O)Cc2ccc(-n3c(C)nc4cccnc43)cc2)cc1Cl | 4.77% (inactive) | –
45 | COc1ccc(C(=O)Nc2nc(-c3ccc(S(=O)(=O)N4CCOCC4)cc3)cs2)cc1 | -19.9% (inactive) | –
46 | Cc1ccc(C)c(N2CCN(C(=O)CN3C(=O)COc4ccc(S(=O)(=O)N5CCCCCC5)cc43)CC2)c1 | -9.73% (inactive) | –
47 | Cc1noc(/C=C/c2ccco2)c1S(=O)(=O)N1CCC(C(=O)N2CCc3ccccc32)CC1 | – | 15.8 µM (active)
48 | COc1ccc(-c2csc(NC(=O)CCCc3cccs3)n2)cc1 | – | 10 µM (active)
49 | CCN(CC)S(=O)(=O)c1ccc2c(c1)nc(CN(C)C(=O)Nc1ccc(Cl)cc1)n2C | 2.49% (inactive) | –
50 | COc1ccc(C(=O)Nc2cc(C)ccc2NC(=O)COc2ccccc2)cc1 | 2.68% (inactive) | –
51 | O=C1N/C(=C/c2cccn2-c2ccccc2)C(=O)N1c1cccc(Cl)c1 | – | 10 µM (active)
52 | COc1ccccc1Nc1c2c(nc3ccc(NC(=O)/C=C/c4cc(OC)c(OC)c(OC)c4)cc13)CCCC2 | -4.58% (inactive) | –
53 | Cc1noc(/C=C/c2ccco2)c1S(=O)(=O)N1CCC(C(=O)Nc2ccc(Cl)cn2)CC1 | – | 6.31 µM (active)
54 | CCC(CC)C(=O)N1CC(=O)Nc2ccc(Br)cc2C1c1ccccc1 (configuration not stated) | -0.646% (inactive) | –
55 | CCCCOc1ccc(CNC(=O)c2ccc3c(c2)N(C)C(=O)C2CCCCN32)cc1 (configuration not stated) | 13.9% (inactive) | –
56 | CCOC(=O)c1[nH]c(C)c(CCC(=O)N2CCN(c3ccccc3)CC2)c1C | 6.86% (inactive) | –
57 | CCSc1nnc(NC(=O)c2ccc(C)cc2)s1 | – | 0.631 µM (active)
